Hits are enriched below; roughly 19% of the tested compounds scored in any of these assays.
Marburg entry inh: blocks Marburg virus binding to or entry into cells. Potency, µM (top dose mostly 37.8 µM), for inactives: at the top dose activity change, negative = inhibition, actives largely listed as inhibitors. 300,000 tested, 1.8% active. Marburg virus pseudotyped entry inhibition, cell reporter. AID 540276; calls by dose curve; tested in HEK293 cells; further: potency means the concentration at half of the fitted maximal effect; on the % scale 0 is the no-effect control and ±100 the full control effect
Pf growth 96h: P. falciparum growth inhibition at 96 hour, primary screen for plastid delayed-death inhibitors | P. falciparum luciferase reporter growth, 96 h | Potency, µM (doses to about 28.7 µM), for the others: top-dose activity change, negative = inhibition, actives largely listed as inhibitors | 320,000 tested, 6.9% active; further: potency means the concentration at half of the fitted maximal effect; on the % scale 0 is the no-effect control and ±100 the full control effect
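Delayed-death screen, second-generation endpoint: infected erythrocytes, 2% hematocrit, 0.05% parasitemia final; 96 hours at 37 C, 5% CO2; luciferase detection reagent; luminescence decrease equals reduced growth.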
LASV entry inh: Lassa virus entry inhibition; Lassa virus pseudotype entry inhibition, cell reporter; Potency, µM (doses to about 37.9 µM), inactives show at the highest dose activity change, negative = inhibition, hits mostly inhibitors; 300,000 tested, 1.2% active; AID 540256; calls by dose curve; tested in HEK293 cells; further: potency means the concentration at half of the fitted maximal effect; on the % scale 0 is the no-effect control and ±100 the full control effect; nearly all actives have a fitted effect of over 50% in size
Pf growth 48h: P. falciparum growth inhibition at 48 hours (one generation). P. falciparum luciferase growth in erythrocytes, 48 h. Potency, µM (titrated, usually from 28.7 µM), for inactives: at the highest dose activity change, negative = inhibition, hits mostly inhibitors. 310,000 tested, 5.9% active. AID 504832; further: potency means the concentration at half of the fitted maximal effect; on the % scale 0 is the no-effect control and ±100 the full control effect
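A one-generation exposure of luciferase-tagged malaria parasites in RPMI 1640/Albumax erythrocyte culture, 37 C and 5% CO2. Inhibition is inferred from decreased luminescence after adding detection reagent.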
CHX counter: affects cycloheximide protein synthesis inhibition readout, counter-screen; 300,000 tested, 12% active; AID 2314; max response, %; cell reporter, cycloheximide protein synthesis inhibition counterscreen; in the data active means max response mostly above about 13%, no sharp cut-off; inactive means mostly below about 14%; further: read at 38.3 µM for the half of the compounds with a filed dose; 0% is about no effect
Shiga inhibitor: Shiga toxin inhibition; 290,000 tested, 9.2% active; Vero cells, Shiga toxin protein synthesis inhibition reporter; inhibition, % at 38.7 µM; in the data active means inhibition mostly above about 28%, no sharp cut-off; inactive means mostly below about 43%; further: 0% is about no effect
* = called active by the depositor; [ ] = dose if it differs, or a comment. Unless noted, the call rests on the fitted dose curve; in most records, active means well fitted inhibition curve with a large enough effect; inconclusive means small, poorly fitted or top-dose-only effect, or another doubt; inactive means no such curve, though single readings can be large or run the other way.

What do the screens show for `CNC(=S)N1N=C(c2ccc(C)cc2)CC1c1ccc(Cl)cc1` (stereo unspecified)?
Marburg entry inh: inconclusive; Pf growth 96h: 8.3µM*; LASV entry inh: 9.2µM*; CHX counter: -2; Shiga inhibitor: -10

How did O=C(CCCn1c(=S)[nH]c2ccccc2c1=O)N1CCOCC1 do in these assays?
Marburg entry inh: 26%; Pf growth 96h: inconclusive; LASV entry inh: 1%; Pf growth 48h: 14%; CHX counter: 6; Shiga inhibitor: -3

What do the screens show for `O=C(NC1CCCC1)C(c1ccc(Cl)cc1)N1CCN(C2CCCCC2)CC1` (stereo unspecified)?
Pf growth 96h: -26%; Pf growth 48h: inconclusive; CHX counter: -2; Shiga inhibitor: -7

What do the screens show for `Oc1ccc(-c2cn3c(n2)SCC3)cc1`?
Marburg entry inh: 7%; Pf growth 96h: 7%; LASV entry inh: 15%; CHX counter: 13; Shiga inhibitor: 20

What do the screens show for `CCOc1ccc2nc(SCCNS(=O)(=O)c3ccccc3)sc2c1`?
Marburg entry inh: inconclusive; Pf growth 96h: 42%; LASV entry inh: inconclusive; Pf growth 48h: -16%; CHX counter: 1; Shiga inhibitor: -5

How did Cc1cn(CCOc2ccc(Cl)cc2)c(=O)[nH]c1=O do in these assays?
Marburg entry inh: 12%[46.1 µM]; Pf growth 96h: 7%; LASV entry inh: -9%[46.1 µM]; Pf growth 48h: -5%; CHX counter: -5; Shiga inhibitor: 7

What do the screens show for `O=C(C1=C[C@@H](c2coc3ccccc3c2=O)C[C@@H](OCc2ccc(CO)cc2)O1)N1CCOCC1`?
Pf growth 96h: 5%; Pf growth 48h: -10%; CHX counter: -1; Shiga inhibitor: -10

Results for CN1C2CCC1CC(OC(c1ccccc1)c1ccccc1N)C2 (stereo unspecified) ?
Marburg entry inh: 18µM*; LASV entry inh: inconclusive

How did COc1ccccc1NC(=O)CCNS(=O)(=O)c1ccc2[nH]c(=O)oc2c1 do in these assays?
Pf growth 96h: inconclusive; Pf growth 48h: 5%; CHX counter: -12; Shiga inhibitor: -3

What do the screens show for `Cc1ccc(-c2nc(NCCN(C)C)c3ccccc3n2)cc1`?
Marburg entry inh: inconclusive; Pf growth 96h: -21%; LASV entry inh: inconclusive; Pf growth 48h: inconclusive; CHX counter: 18*; Shiga inhibitor: 80

How did COc1ccc(CCNC(=O)CN2CCN(S(=O)(=O)c3ccc(Cl)cc3)CC2)cc1OC do in these assays?
Marburg entry inh: -14%; LASV entry inh: 8%; Pf growth 48h: inconclusive; CHX counter: -1; Shiga inhibitor: -10

How did Cc1ccc(C(=O)Nc2nc3ccc(S(C)(=O)=O)cc3s2)o1 do in these assays?
Marburg entry inh: 6%; Pf growth 96h: 356%; LASV entry inh: 5%; Pf growth 48h: 233%; CHX counter: 34*; Shiga inhibitor: 44*

What do the screens show for `CCC(CC)NC(=O)c1ccc(NS(=O)(=O)c2ccc3[nH]c(=O)[nH]c3c2)cc1`?
Pf growth 96h: -14%; Pf growth 48h: 19%; CHX counter: -1; Shiga inhibitor: -18

Results for CC1(C)CC(=O)C(/C=N/n2cnc3ccccc3c2=O)=C(O)C1 ?
Marburg entry inh: 13%; Pf growth 96h: inconclusive; LASV entry inh: 9%; Pf growth 48h: 25%; CHX counter: 14*; Shiga inhibitor: 5

Results for COc1ccc(/C=N/N=C/c2ccc(OC)cc2)cc1 ?
Pf growth 96h: inconclusive; Pf growth 48h: inconclusive; CHX counter: 25*; Shiga inhibitor: 46

Results for COc1cccc(/C=N/Nc2nc(Nc3ccccc3)nc(-n3nc(C)cc3C)n2)c1O ?
Marburg entry inh: inconclusive; Pf growth 96h: inconclusive; LASV entry inh: 16µM*; CHX counter: 44*; Shiga inhibitor: 31*

Results for C[N+]12CCC(CC1)C(C(O)(c1ccccc1)c1cccs1)C2 (stereo unspecified) ?
Marburg entry inh: 1%; Pf growth 96h: 2.6µM*; LASV entry inh: -5%; Pf growth 48h: 12µM*; CHX counter: -3; Shiga inhibitor: -2

What do the screens show for `O=C(NC1CCSc2ccccc21)c1cccc([N+](=O)[O-])c1` (stereo unspecified)?
Pf growth 96h: 2.3µM*; Pf growth 48h: 1.5µM*; CHX counter: 23; Shiga inhibitor: 48*

What do the screens show for `CC1C(=O)N(Cc2ccc(F)cc2)c2ccccc2N1C(=O)c1c(F)cccc1F` (stereo unspecified)?
Pf growth 96h: 12µM*; Pf growth 48h: inconclusive; CHX counter: -3; Shiga inhibitor: 3

What do the screens show for `CCOC(=O)C1CCCN(C(=O)c2ccc(Cl)cc2)C1` (stereo unspecified)?
Marburg entry inh: -22%[46.1 µM]; Pf growth 96h: 32%; LASV entry inh: -3%[46.1 µM]; Pf growth 48h: 8%; CHX counter: -2; Shiga inhibitor: -8

How did CCCOc1ccc(C(=O)N(Cc2ccc(Cl)cc2)Cc2ccco2)cc1 do in these assays?
Marburg entry inh: -23%[46.1 µM]; LASV entry inh: -18%[46.1 µM]

How did CCOc1ccc2nc(SCC(=O)NCC3CCCO3)sc2c1 (stereo unspecified) do in these assays?
Marburg entry inh: -6%[46.1 µM]; LASV entry inh: -2%[46.1 µM]

What do the screens show for `CCCn1c(C)nc2c(c1=O)c1nc3ccccc3nc1n2CCc1ccccc1`?
Marburg entry inh: -3%

How did CCC(=O)Nc1ccc(-c2csc(C)n2)cc1 do in these assays?
Marburg entry inh: 19%; Pf growth 96h: 36%; LASV entry inh: 6%; Pf growth 48h: 93%; CHX counter: 23*; Shiga inhibitor: 31

How did CCCCC(=O)Nc1c(-c2cccc(OC)c2)c(=O)c2ccccc2n1C do in these assays?
Pf growth 96h: 5%; Pf growth 48h: 10%; CHX counter: 10; Shiga inhibitor: -7

Results for Cc1ccc(C(=O)NCC(=O)OCCCOC(=O)CNC(=O)c2ccc(C)cc2)cc1 ?
Marburg entry inh: 0%[46.1 µM]; Pf growth 96h: 32%; LASV entry inh: 18%; Pf growth 48h: 6%

Results for O=C(Nc1ccc(N2CCN(C(=O)c3ccco3)CC2)cc1)c1ccccc1 ?
Marburg entry inh: 10%[46.1 µM]; Pf growth 96h: 46%; LASV entry inh: 7%; Pf growth 48h: inconclusive; CHX counter: 12*; Shiga inhibitor: 14

Source: PubChem (National Center for Advancing Translational Sciences (NCATS))
